According to publication PMC5700166:

Assays:
[1] = target: T1, GST-Nv-NF-kB (Ser allele) (Nematostella vectensis, UniProt A7UNT2 2-411); experiment: protein-binding microarray (PBM); PBM: ~300 nM protein, 6 mM HEPES pH 7.8, 80 mM KCl, 0.5 mM EDTA, 0.5 mM EGTA, 6% glycerol, 35 ng/ul poly-dIdC, 1% milk, 1 h, room temperature; Ap Aiptasia and Nv Nematostella (sea anemones) / Co Capsaspora / Aq Amphimedon (sponge) / Dm Drosophila / Hu human; RHD is the Rel homology domain; high values mean tight binding; conditions: dsDNA, one strand shown
T1 sequence: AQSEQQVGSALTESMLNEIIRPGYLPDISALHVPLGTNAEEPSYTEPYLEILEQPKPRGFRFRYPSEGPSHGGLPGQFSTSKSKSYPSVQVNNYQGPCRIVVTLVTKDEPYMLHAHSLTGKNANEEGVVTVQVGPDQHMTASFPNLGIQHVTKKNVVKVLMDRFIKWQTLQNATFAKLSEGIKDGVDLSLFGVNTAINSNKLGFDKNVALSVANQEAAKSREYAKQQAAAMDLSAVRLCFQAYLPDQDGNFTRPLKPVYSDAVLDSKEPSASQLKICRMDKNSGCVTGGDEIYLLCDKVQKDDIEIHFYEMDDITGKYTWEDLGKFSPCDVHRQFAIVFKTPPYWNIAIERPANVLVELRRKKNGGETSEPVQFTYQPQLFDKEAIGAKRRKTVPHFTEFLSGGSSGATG

[2] = target: GST-Hu-p50 (Homo sapiens, UniProt P19838 7-356); experiment: as above; conditions: dsDNA, one strand shown
Chain of GST-Hu-p50 (P19838 7-356): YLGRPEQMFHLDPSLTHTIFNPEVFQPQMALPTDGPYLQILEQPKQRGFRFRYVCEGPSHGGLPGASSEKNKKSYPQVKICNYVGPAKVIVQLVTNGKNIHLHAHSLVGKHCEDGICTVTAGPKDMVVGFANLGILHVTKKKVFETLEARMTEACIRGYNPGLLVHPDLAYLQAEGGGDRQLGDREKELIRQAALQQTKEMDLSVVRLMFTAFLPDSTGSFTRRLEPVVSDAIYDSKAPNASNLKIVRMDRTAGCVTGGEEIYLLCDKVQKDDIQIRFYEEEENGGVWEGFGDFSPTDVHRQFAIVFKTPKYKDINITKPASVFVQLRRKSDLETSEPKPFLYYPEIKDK

Sequence | binding signal [1] [z-score] | binding signal [2] [z-score]
CCGATTAACATCACGGGACCCCCTGATGTTAATCGGGTCTTGATTCGCTTGACGCTGCTG | 3.8 | 3.54
CCGATTAACATCAGGAGATTCCCTGATGTTAATCGGGTCTTGATTCGCTTGACGCTGCTG | 4.04 | 4.59
CCGATTAACATCAAACCCCCCCGTGATGTTAATCGGGTCTTGATTCGCTTGACGCTGCTG | 4.7 | 5.27
CCGATTAACATCAGGGATCCCCATGATGTTAATCGGGTCTTGATTCGCTTGACGCTGCTG | 5.06 | 4.35
CCGATTAACATCATCCGGGAAAATGATGTTAATCGGGTCTTGATTCGCTTGACGCTGCTG | 5.1 | 2.14
CCGATTAACATCAGGGGGGGTGATGATGTTAATCGGGTCTTGATTCGCTTGACGCTGCTG | 3.98 | 4.13
CCGATTAACATCACCAAATTCCCTGATGTTAATCGGGTCTTGATTCGCTTGACGCTGCTG | 6.26 | 4.49
CCGATTAACATCAAGCGTTTCCCTGATGTTAATCGGGTCTTGATTCGCTTGACGCTGCTG | 3.6 | 1.47
CCGATTAACATCAATGCACCCCCTGATGTTAATCGGGTCTTGATTCGCTTGACGCTGCTG | 4.37 | 4.12
CCGATTAACATCAGTAATTCCCATGATGTTAATCGGGTCTTGATTCGCTTGACGCTGCTG | 3.61 | 3
CCGATTAACATCAGGGGGGACAATGATGTTAATCGGGTCTTGATTCGCTTGACGCTGCTG | 4.45 | 3.69
CCGATTAACATCAGGATAATCCCTGATGTTAATCGGGTCTTGATTCGCTTGACGCTGCTG | 1.62 | 2.15
CCGATTAACATCACGGGAAGTCCTGATGTTAATCGGGTCTTGATTCGCTTGACGCTGCTG | 1.71 | 1.59
CCGATTAACATCAGGGGGTGTACTGATGTTAATCGGGTCTTGATTCGCTTGACGCTGCTG | 3.99 | 4.44
CCGATTAACATCAATGTCGGTGGTGATGTTAATCGGGTCTTGATTCGCTTGACGCTGCTG | 1.08 | 1.95
CCGATTAACATCAGGGAATTGTATGATGTTAATCGGGTCTTGATTCGCTTGACGCTGCTG | 4.84 | 3.41
CCGATTAACATCACATACTCCCCTGATGTTAATCGGGTCTTGATTCGCTTGACGCTGCTG | 4.25 | 3.33
CCGATTAACATCACCCAACCCCCTGATGTTAATCGGGTCTTGATTCGCTTGACGCTGCTG | 3.73 | 4.28

Sequence | binding signal [1] [z-score] | binding signal [2] [z-score]
CCGATTAACATCAAGAAATTTCCTGATGTTAATCGGGTCTTGATTCGCTTGACGCTGCTG | 1.55 | 1.76
CCGATTAACATCATAAAATCCCATGATGTTAATCGGGTCTTGATTCGCTTGACGCTGCTG | 2.31 | 3.45
CCGATTAACATCAGGATCTCCCCTGATGTTAATCGGGTCTTGATTCGCTTGACGCTGCTG | 5.15 | 4.48
CCGATTAACATCAAGTCCCCCAATGATGTTAATCGGGTCTTGATTCGCTTGACGCTGCTG | 3.54 | 4.25
CCGATTAACATCAGGGGGGGTCATGATGTTAATCGGGTCTTGATTCGCTTGACGCTGCTG | 1.92 | 3.32
CCGATTAACATCACAAAATTTCCTGATGTTAATCGGGTCTTGATTCGCTTGACGCTGCTG | 1.16 | 1.41
CCGATTAACATCAAGAATTCCCATGATGTTAATCGGGTCTTGATTCGCTTGACGCTGCTG | 5.01 | 4.34
CCGATTAACATCAAGCGTTCCCCTGATGTTAATCGGGTCTTGATTCGCTTGACGCTGCTG | 6.39 | 3.66
CCGATTAACATCAAAAAAATACCTGATGTTAATCGGGTCTTGATTCGCTTGACGCTGCTG | 4.89 | 3.43
CCGATTAACATCAGGGGGTCACCTGATGTTAATCGGGTCTTGATTCGCTTGACGCTGCTG | 2.36 | 2.9
CCGATTAACATCAAAAAACCGTTTGATGTTAATCGGGTCTTGATTCGCTTGACGCTGCTG | 2.22 | 1.52
CCGATTAACATCACTGGGAATTCTGATGTTAATCGGGTCTTGATTCGCTTGACGCTGCTG | 3 | 3.22
CCGATTAACATCAATATACCCCCTGATGTTAATCGGGTCTTGATTCGCTTGACGCTGCTG | 5.46 | 4.42
CCGATTAACATCAGGAATACCCCTGATGTTAATCGGGTCTTGATTCGCTTGACGCTGCTG | 4.15 | 5.04
CCGATTAACATCACGGGAATCCCTGATGTTAATCGGGTCTTGATTCGCTTGACGCTGCTG | 4.38 | 3.99
CCGATTAACATCAGGAAGTCCCATGATGTTAATCGGGTCTTGATTCGCTTGACGCTGCTG | 4.19 | 4.09
CCGATTAACATCAGGCCTCCCCCTGATGTTAATCGGGTCTTGATTCGCTTGACGCTGCTG | 4.46 | 4.37
CCGATTAACATCAATGTCCCCCCTGATGTTAATCGGGTCTTGATTCGCTTGACGCTGCTG | 4.42 | 3.89
